# According to PubChem BioAssay (Tox21):
# Records with an inconclusive call do not appear. Unmarked numbers belong to inactive results. Calls of active or inactive are those of the source. Calls come from the whole dose curve; as a rule, active = well fitted cell-killing curve with a large enough effect in the repeat runs; inconclusive = weak or mixed curves, or effect the other way; inactive = flat fitted curve, though single readings scatter.
# Experiment: cAMP Responsive Elements (CRE) small molecule agonists, cell-based qHTS assay: qHTS cell viability counter screen (AID 2060914);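 note: viability read after 3 h of compound exposure; nearly all actives have a fitted effect of over 50% in size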
# Details: CRE-bla HEK293T viability, CellTiter-Glo luminescence, 5 h; series mostly up to 92.4 µM; activity change, negative = cytotoxicity: at the top concentration
# Description: National Center for Advancing Translational Sciences [NCATS]
# Division of Preclinical Innovation [DPI]
# U.S. Environmental Protection Agency [EPA]
# National Institutes of Environmental Health Sciences [NIEHS]
# National Toxicology Program [NTP]
# U.S. Food and Drug Administration [FDA]
# CREB (cyclic-AMP Responsive Element Binding Protein) is a cellular transcription factor. It binds to certain DNA sequences called cAMP Responsive Elements (CRE) and regulates the transcription of the genes. […] This cell line can be used to find agonists/antagonists of the cyclic AMP signaling pathway. The activation of the report gene under culture conditions can be detected by fluorescence intensity. This cell line has been used to screen the Tox21 10K compound library to identify agonists that induce oxidative stress. The cytotoxicity of the Tox21 compound library against the CRE-bla cell line was tested in parallel by measuring the cell viability using CellTiter-Glo assay (Promega, Madison, WI) in the same wells.
# Tox21 Assay Protocol Summary:
# CRE-bla Hek 293T cells were suspended in assay medium (DMEM containing 10% dialyzed FBS, 0.1 mM NEAA, 1 mM sodium pyruvate and 25 mM HEPES) and dispensed at 2,000 cells/5 uL /well into 1536-well black wall/clear bottom plates using a Multidrop Combi (ThermoFisher Scientific, Waltham, MA) dispenser. After the assay plates were incubated at 37 C/5% CO2 for 18 hrs, 23 nL of compounds dissolved in DMSO, positive controls or DMSO only was transferred to the assay plate by a pintool workstation (Kalypsys, San Diego, CA). After the plates were incubated at 37 C/5% CO2 for 3 hrs, 1 uL of LiveBLAzer B/G FRET substrate (Invitrogen, Carlsbad, CA) was added to each well using Bioraptr Flying Reagent Dispenser (FRD, Aurora Discovery, San Diego, CA). The plates were incubated at room temperature for 2 h, then fluorescence intensities were measured using an Envision plate reader (PerkinElmer, Shelton, CT) at Excitation 405nm, Emission 460nm and 530nm. The % activity was determined from the ratio of 460nm/530nm. For cell viability readout that measures cytotoxicity, 4 uL /well of CellTiter-Glo reagent was added into the assay plates using Bioraptr FRD. After 30 min incubation at room temperature, the luminescence intensity in the assay plates was measured using a ViewLux (PerkinElmer, Shelton, CT) plate reader.
# % is set by controls: 0 for no effect and ±100 for the full control effect.
SMILES,"activity change, negative = cytotoxicity",Potency
CC(C)=CCC/C(C)=C/CC/C(C)=C/CO,-2.34%,
O=C(CCCN1CCN(c2ccccn2)CC1)c1ccc(F)cc1,-11.2% [at 42.5 µM],
N#CCc1cccc(C(F)(F)F)c1,2.64%,
CCCCCc1ccco1,5.69% [at 42.5 µM],
CC(C)Cc1nccs1,-1.24%,
CCC1COC(=O)O1 (stereo not given),1.7%,
CS(=O)(=O)c1ccc(Cl)cc1,,inactive
COC(=O)c1cc(C(=O)OC)cc(S(=O)(=O)O)c1,-11.9%,
CCCCC1C(=O)N(c2ccccc2)N(c2ccc(O)cc2)C1=O (stereo not given),19% [at 42.5 µM],
CN(C)CCCN1c2ccccc2Sc2ccc(Cl)cc21,,inactive
CC(=O)c1cnccn1,2.85%,
COc1cc(/C=C/C(N)=O)cc(OC)c1OC,7.78% [at 42.5 µM],
CC(C)(C)NC(=O)[C@H]1CC[C@H]2[C@@H]3CC[C@H]4NC(=O)C=C[C@]4(C)[C@H]3CC[C@]12C,,inactive
CC1=CCC(=C(C)C)CC1,3.88%,
C=CC(=O)NC(C)(C)CS(=O)(=O)O,,inactive
O=C1OC(=O)c2ccccc21,-0.82%,
O=Cc1ccc(O)c(O)c1O,2.64% [at 42.5 µM],
O=C(OC[C@H]1O[C@@H](OC(=O)c2cc(O)c(O)c(OC(=O)c3cc(O)c(O)c(O)c3)c2)[C@H](OC(=O)c2cc(O)c(O)c(OC(=O)c3cc(O)c(O)c(O)c3)c2)[C@@H](OC(=O)c2cc(O)c(O)c(OC(=O)c3cc(O)c(O)c(O)c3)c2)[C@@H]1OC(=O)c1cc(O)c(O)c(OC(=O)c2cc(O)c(O)c(O)c2)c1)c1cc(O)c(O)c(OC(=O)c2cc(O)c(O)c(O)c2)c1,-4.58% [at 18.9 µM],
C=CC(=O)OCCCC,,inactive
CCO[C@@H]1O[C@H](C(COCc2ccccc2)OCc2ccccc2)[C@H](OCc2ccccc2)[C@H]1O (stereo not given in full),-0.585% [at 42.5 µM],

SMILES,"activity change, negative = cytotoxicity",Potency
CCCCOC(=O)CC#N,2.52%,
O=CO,-4.64% [at 8.39 µM],
COc1cc(C)c(Cc2cnc(N)nc2N)cc1OC,5.3% [at 42.5 µM],
C=CC(C)C#N (stereo not given),0.0155%,
CCN1CCc2nc(N)oc2CC1,4.92% [at 42.5 µM],
CCC/C=C(\C=O)CC,-5.9%,
C=C1C[C@H]2[C@@H]3C=C(C)C4=CC(=O)CC[C@]4(C)[C@H]3CC[C@]2(C)[C@@]1(OC(C)=O)C(C)=O,-15.2% [at 42.5 µM],
N[C@H]1C(O)O[C@H](CO)[C@H](O)[C@@H]1O (stereo not given in full),1.04%,
CCOC(=O)COc1ccc2c(c1)CC(NCC(O)c1cccc(Cl)c1)CC2 (stereo not given),0.534%,
O=C1OCCN1/N=C/c1ccc([N+](=O)[O-])o1,5.23% [at 42.5 µM],
C=C(C)c1ccccc1,12.6%,
CCN(CC)C(=O)c1cccc(C)c1,,inactive
COc1cc([C@@H]2c3cc4c(cc3[C@H](O)[C@H]3COC(=O)[C@H]23)OCO4)cc(OC)c1OC,,inactive
CC(C)[C@H](N)C(=O)OCCOCn1cnc2c(=O)[nH]c(N)nc21,-0.0711% [at 42.5 µM],
CC(=O)N1CCN(c2ccc(O)cc2)CC1,-3.77% [at 42.5 µM],
CC(C)(O)c1ccccc1CC[C@@H](SCC1(CC(=O)O)CC1)c1cccc(/C=C/c2ccc3ccc(Cl)cc3n2)c1,14.2% [at 42.5 µM],
O=Cc1ccccc1O,,inactive
CNCc1ccccc1,-16% [at 42.5 µM],
CN1CCN(c2c(F)cc3c(=O)c(C(=O)O)cn4c3c2OCN4C)CC1,10.7% [at 18.9 µM],
NCCOCCOCCN,-8.26%,
